Reference: PubChem BioAssay
Calls of active or inactive are those of the source.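 How the source made its calls, unless noted: active means fluorescence slope higher than the sample average by over 3 SD (cut at about -0.22 in these data, passing the limit was not always enough); inactive means the rest.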

Legend:
[1] = inhibitors of TNFa-induced NFkB p65 translocation, primary screen, imaging, HUVEC, MLSMR starter and 10KST1 sets (AID 438;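 active means inhibition above 20% together with a positive visual image hit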;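 further: compound added about 3h40 before a 20 min TNFalpha stimulation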;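 on inhibition: signal is the nuclear over cytoplasmic p65 intensity ratio per well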); conditions: HUVEC TNFa-induced p65 nuclear translocation; cell count: measured here: nuclei count (cytotoxicity indicator), at 2.08 µM; inhibition: at 2 µM, stronger effect = higher value, 0% TNFa-plus-vehicle, 100% no-TNFa wells
[2] = inhibitors of mutant huntingtin aggregation, primary screen, imaging, exon1htt(103Q)mCFP cells, high-content imaging (AID 483;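 active means visual image review flags a hit and inhibition of aggregation exceeds 20%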;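 further: compound exposure lasted 3 days before fixation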;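 on nuclei count: percent of the per-plate median nuclei count of sample wells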); conditions: exon1htt(103Q)mCFP cell line, aggregate imaging, at 2 µM; inhibition of aggregation: stronger effect = higher value; nuclei count: measured here: cell count, toxicity
[3] = inhibitors of E-selectin induction by TNFa, primary screen, imaging, HUVEC, immunofluorescence, MLSMR starter and 10KST1 sets (AID 487;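 active means visually confirmed hit in the image check and inhibition above 20%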;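 on inhibition: signal is fraction of cell area covered by stained E-selectin grains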;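 on nuclei count: 100% = median nuclei count of all wells on the same plate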); conditions: HUVEC TNFalpha-induced E-selectin immunofluorescence imaging, at 2 µM; inhibition: stronger effect = higher value; nuclei count: measured here: cell number, toxicity
[4] = target: Voltage-gated potassium channel subunit beta-2 (Rattus norvegicus) (UniProt P62483); assay: KvBeta enzyme negative modulators, primary screen, biochemical, NADPH fluorescence (AID 622); conditions: recombinant KvBeta, 4-cyanobenzaldehyde reduction, at 10 µM, stronger effect = higher value;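 further: slope of raw intensity against log time taken from 70 to 1610 s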
Chain of Voltage-gated potassium channel subunit beta-2 (Rattus norvegicus) (P62483 whole entry, looked up): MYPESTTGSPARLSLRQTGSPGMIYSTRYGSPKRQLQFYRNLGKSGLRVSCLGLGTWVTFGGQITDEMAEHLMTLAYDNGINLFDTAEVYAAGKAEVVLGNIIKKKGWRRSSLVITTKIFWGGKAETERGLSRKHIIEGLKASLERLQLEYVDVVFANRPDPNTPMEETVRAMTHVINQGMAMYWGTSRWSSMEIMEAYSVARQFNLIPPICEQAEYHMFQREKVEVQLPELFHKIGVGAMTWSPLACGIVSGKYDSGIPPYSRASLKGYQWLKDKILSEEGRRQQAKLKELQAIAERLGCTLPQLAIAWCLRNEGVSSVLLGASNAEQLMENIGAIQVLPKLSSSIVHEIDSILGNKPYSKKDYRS

[5] = target: Voltage-gated potassium channel subunit beta-2 (Rattus norvegicus) (UniProt P62483); assay: KvBeta positive modulators, primary screen, biochemical, NADPH fluorescence (AID 623;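 active means NADPH fluorescence slope more negative than the mean of all samples by about 3 SD, 99.7% confidence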;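 further: fluorescence intensity change per second fitted from 20 to 320 s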); conditions: Recombinant KvBeta, NADPH fluorescence decrease slope, 10 min; at 10 µM; stronger effect = lower value
[6] = target: Alpha-2C adrenergic receptor (Homo sapiens) (UniProt P18825); assay: modulators of alpha2C/GIRK thallium flux, primary screen, cell-based, HEK293 alpha2C/GIRK1/2 (AID 624;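 active means fluorescence slope after compound addition differing from the mean of all screened samples at 99.7% confidence, in either direction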;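 further: slope of fluorescence ratio to pre-addition baseline per second over 15 to 24 s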); conditions: thallium flux BTC fluorescence, at 10 µM, actives lie on both sides
Chain of Alpha-2C adrenergic receptor (Homo sapiens) (P18825 whole entry, looked up): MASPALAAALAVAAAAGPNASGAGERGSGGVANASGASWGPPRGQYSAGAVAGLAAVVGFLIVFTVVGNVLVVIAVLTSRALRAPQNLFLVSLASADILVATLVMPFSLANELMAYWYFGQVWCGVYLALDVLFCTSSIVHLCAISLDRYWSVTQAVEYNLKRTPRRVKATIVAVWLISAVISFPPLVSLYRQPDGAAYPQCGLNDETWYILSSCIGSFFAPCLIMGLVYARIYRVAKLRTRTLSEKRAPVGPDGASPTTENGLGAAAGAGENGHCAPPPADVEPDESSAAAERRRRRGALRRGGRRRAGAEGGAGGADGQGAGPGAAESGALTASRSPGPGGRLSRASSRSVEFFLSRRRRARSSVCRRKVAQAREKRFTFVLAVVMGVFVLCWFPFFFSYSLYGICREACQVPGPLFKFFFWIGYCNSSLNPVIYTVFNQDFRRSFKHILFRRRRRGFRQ

[7] = inhibitors of Sendai virus-induced IRF3 signaling, primary screen, TLR/RLR signaling modifier project, cell-based, Sendai virus stimulus, luciferase, 10K MLSCN set (AID 602276;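 active means inhibition at or above 50% at 10 µM; inactive means inhibition below 50%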;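 further: firefly luciferase from ISG56 promoter only with Renilla not read in this screen; 0% = Sendai virus plus DMSO and 100% = medium plus DMSO without virus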); conditions: HEK293 RL24 IRF3 luciferase reporter, at 10 µM, stronger effect = higher value
[8] = inhibitors of poly I:C-induced TLR3 signaling, primary screen, cell-based, poly I:C stimulus, luciferase, 10K MLSCN set (AID 602277;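 active means inhibition of the reporter signal at or above 50%; inactive means inhibition below 50%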); conditions: HEK293-TLR3 RL24 IRF3 luciferase reporter, at 10 µM, stronger effect = higher value

Row | Compound | cell count [1] | inhibition [1] | inhibition of aggregation [2] | nuclei count [2] [%] | inhibition [3] | nuclei count [3] [%] | fluorescence slope [4] | NADPH fluorescence slope [5] | slope [6] | inhibition [7] | inhibition [8]
1 | Cn1c(=O)cc(OCC(=O)NCCCN2CCN(Cc3ccccc3)CC2)c2ccccc21 | 505 | -6.9% (inactive) | 4.5% (inactive) | 86.8 | -124% (inactive) | 135 | -0.556 (inactive) | 2.6e-05 (inactive) | 0.00749 (inactive) | -11.8% (inactive) | 31.2% (inactive)
2 | O=C(CN(Cc1cccs1)C(=O)CNS(=O)(=O)c1ccccc1)NCc1ccco1 | 473 | -4.2% (inactive) | -5% (inactive) | 104 | -65.9% (inactive) | 98.5 | -0.594 (inactive) | 3.8e-05 (inactive) | 0.00631 (inactive) | -8.34% (inactive) | -2.97% (inactive)
3 | COC(=O)Cn1c2ccccc2c2nc(C)sc21 | 350 | 11.4% (inactive) | -14.3% (inactive) | 106 | -59.3% (inactive) | 125 | -0.439 (inactive) | 7e-06 (inactive) | 0.00472 (inactive) | -14.8% (inactive) | -8.31% (inactive)
4 | COc1ccccc1OCC(=O)Nc1ccc(S(=O)(=O)Nc2nc(C)cc(C)n2)cc1 | 376 | 0% (inactive) | -13.8% (inactive) | 102 | -84% (inactive) | 121 | -0.335 (inactive) | -6.1e-05 (inactive) | 0.00524 (inactive) | 11.5% (inactive) | 17.1% (inactive)
5 | C=CCNC(=O)C1CC(=O)N(c2ccc(OCC(=O)Nc3ccc(OC)cc3)cc2)C1 (centres undefined) | 393 | 0.7% (inactive) | 7.7% (inactive) | 104 | -93.7% (inactive) | 128 | -0.339 (inactive) | -4.8e-05 (inactive) | 0.00432 (inactive) | 5.59% (inactive) | 5.9% (inactive)
6 | Nc1scc(-c2ccncc2)c1Cl | 349 | -0.2% (inactive) | 23% (inactive) | 94.4 | -2.4% (inactive) | 107 | -0.386 (inactive) | 1.9e-05 (inactive) | 0.00535 (inactive) | -19.6% (inactive) | -65.9% (inactive)
7 | Cc1[nH]nc(N=CC2=C(O)CC(C)(C)CC2=O)c1-c1ccc(Cl)cc1 | 344 | 10.1% (inactive) | -7.7% (inactive) | 102 | -27.4% (inactive) | 128 | -0.402 (inactive) | 1.2e-05 (inactive) | 0.00588 (inactive) | 11.6% (inactive) | -25.9% (inactive)
8 | CC1Cc2nc(SCC(=O)N3CCCc4ccccc43)n(C)c(=O)c2S1 (centres undefined) | 647 | 0.5% (inactive) | -0.9% (inactive) | 46.7 | 5.3% (inactive) | 118 | -0.543 (inactive) | -1.5e-05 (inactive) | 0.00618 (inactive) | 6% (inactive) | 20.4% (inactive)
9 | COc1ccc(S(=O)(=O)NCc2ccc(C(=O)O)cc2)cc1 | 375 | 2.2% (inactive) | -11.9% (inactive) | 55.2 | -91.6% (inactive) | 93.9 | -0.624 (inactive) | -2.6e-05 (inactive) | 0.0062 (inactive) | 9.81% (inactive) | 17.1% (inactive)
10 | COC(=O)C1=CN(C)C=C(C(=O)OC)C1c1ccc(O)c(OC)c1 | 281 | 18.4% (inactive) | -27.8% (inactive) | 23.5 | 7.6% (inactive) | 103 | -0.39 (inactive) | -4.6e-05 (inactive) | 0.00249 (inactive) | 11.2% (inactive) | 23.8% (inactive)
11 | CCCOc1ccccc1NC(=O)c1ccc(N)cc1 | 428 | 7% (inactive) | 6.7% (inactive) | 106 | -137% (inactive) | 114 | -0.396 (inactive) | -4.2e-05 (inactive) | 0.00363 (inactive) | 11.3% (inactive) | 18.2% (inactive)
12 | COc1ccc(CCn2c(-c3ccco3)nc3ccccc3c2=O)cc1OC | 425 | -0.6% (inactive) | 2.8% (inactive) | 107 | -99.5% (inactive) | 120 | -0.402 (inactive) | -6.5e-05 (inactive) | 0.00555 (inactive) | -9.43% (inactive) | -5.38% (inactive)
13 | CCC(C)(C(=O)NC1CCCC1)N(Cc1cccs1)C(=O)Cc1cccs1 (centres undefined) | 698 | -0.9% (inactive) | 21% (inactive) | 127 | -7.8% (inactive) | 112 | -0.473 (inactive) | -0.000168 (inactive) | 0.00631 (inactive) | 14.4% (inactive) | 44.6% (inactive)
14 | COc1ccc(S(=O)(=O)NCC(=O)N(CC(=O)NCC2CCCO2)c2ccccc2C)cc1 (centres undefined) | 251 | 2.2% (inactive) | -8.4% (inactive) | 106 | -22.6% (inactive) | 96.9 | -0.399 (inactive) | -6.5e-06 (inactive) | 0.00632 (inactive) | 19.2% (inactive) | 18.4% (inactive)
15 | Nn1c(SCC(=O)Nc2ccc(S(=O)(=O)N3CCCC3)cc2)nnc1C(F)(F)F | 704 | -3.3% (inactive) | -7% (inactive) | 104 | -33.2% (inactive) | 128 | -0.504 (inactive) | -6.5e-05 (inactive) | 0.00607 (inactive) | 9.87% (inactive) | 12.8% (inactive)
16 | CC1=C(C(N)=O)C(c2ccccn2)n2nc(-c3ccccc3Cl)nc2N1 (centres undefined) | 588 | -5.4% (inactive) | -14.7% (inactive) | 104 | -11.6% (inactive) | 111 | -0.553 (inactive) | -3.1e-05 (inactive) | 0.0061 (inactive) | -2.04% (inactive) | 17.2% (inactive)
17 | COc1ccc(N(C)C(=O)CCS(=O)(=O)c2cccc3nonc23)cc1 | 704 | -12.2% (inactive) | 0.8% (inactive) | 108 | -32.3% (inactive) | 118 | -0.488 (inactive) | 1.2e-05 (inactive) | 0.00576 (inactive) | -4.78% (inactive) | -38.6% (inactive)
18 | C1=Nc2c(NCc3ccccc3)ncnc2Oc2ccccc21 | 305 | -0.2% (inactive) | 3.8% (inactive) | 98.1 | -17.3% (inactive) | 112 | -0.502 (inactive) | -2.6e-05 (inactive) | 0.00376 (inactive) | -11.5% (inactive) | 1.46% (inactive)
19 | O=C(CNS(=O)(=O)c1ccccc1)NCc1ccccn1 | 707 | -2.1% (inactive) | -10.6% (inactive) | 106 | -25.5% (inactive) | 113 | -0.517 (inactive) | -1.9e-05 (inactive) | 0.00515 (inactive) | 20.5% (inactive) | 16.3% (inactive)
